Screening data as filed in PubChem BioAssay.
p53ts 32C tox = qHTS Screen for Compounds that Selectively Target Cancer Cells with p53 Mutations: Cytotoxicity of p53ts Cells at the Permissive Temperature; H1299-p53A138V at 32C, ATP luminescence viability, 24 h; Potency, µM (titrated, usually from 46.1 µM), for inactives: at the highest dose activity change, negative = cytotoxicity, most hits filed as cytotoxic; hit rate 0.93% among 130,000; AID 924, 2007;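 further: 0% = DMSO and -100% = full killing by reference compound; nearly all actives have a fitted effect of over 55% in size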
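H1299-p53 A138V cells (temperature-sensitive p53) exposed 24 h to up to 46 uM compound at 32C, where p53 is wild-type in conformation. Viability read as ATP luminescence and normalised to DMSO and 100 uM tamoxifen. AC50 fitted with the Hill equation.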
p53ts 39C tox = qHTS Screen for Compounds that Selectively Target Cancer Cells with p53 Mutations: Cytotoxicity of p53ts Cells at the Nonpermissive Temperature; Potency, µM (highest dose often 46.1 µM), without a hit: at the highest dose activity change, negative = cell killing, usual class: cytotoxic; hit rate 1.5% among 130,000; AID 902, 2007; H1299-p53A138V viability at 39C, ATP luminescence, 24 h; further: on the % scale 0 is the no-effect control and ±100 the full control effect; nearly all actives have a fitted effect of over 55% in size
Imprint erasure = qHTS Assay for Compounds that Induce Erasure of Genomic Imprints. mouse ES Peg3-LacZ reporter, beta-gal luminescence, 40 h. Potency, µM (series often up to 60.7 µM), inactives show at the top dose activity change, positive = activation, usual class: activators. hit rate 0.02% among 110,000. AID 1948, 2009
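Imprint erasure is scored as LacZ activity from the silenced maternal Peg3 allele in feeder-free female ES cells cultured 40 h with LIF. Luminescence is normalized to in-plate negative controls and fitted to the Hill equation.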
IkB sig inh = IkB Signaling; Potency, µM (top dose mostly 57.1 µM), for inactives: at the top dose IkBa stabilization activation; ABC-DLBCL IkBa-CBG/CBR dual luciferase ratio, 4 h; response scale: scaled: untreated 0%, proteasome inhibitor 100%; AID 445, 2006; hit rate 0.04% among 110,000; active means well fitted curve in the direction sought with a large enough effect in the signal ratio, not every such curve was filed as active; inconclusive means small, poorly fitted or top-dose-only effect, or a change in a side signal; the % refers to the signal ratio;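 further: the direction sought is a rising ratio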
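Luminescence ratio of IκBα-fused green versus native red beetle luciferase in OCI-Ly3 cells, 4 h post-doxycycline with compound; red signal alone, scaled from basal (0%) to zero light (-100%), flagged nonspecific or cytotoxic effects.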
* = called active by the depositor; u = inconclusive; x = no result given; ! = repeats disagree; [ ] = remark or other dose. In the library only some 1.6% were active in any assay of this set; here they are far more common. Unless noted, the call rests on the fitted dose curve; in most records, active means well fitted curve in the direction sought with a large enough effect; inconclusive means small, poorly fitted or top-dose-only effect, or another doubt; inactive means no such curve, though single readings can be large; an effect the other way counts as inactive or inconclusive. Potency means the concentration at half of the fitted maximal effect.

SMILES	p53ts 32C tox	p53ts 39C tox	Imprint erasure	IkB sig inh
N#C/C(=C\c1ccc(-c2cccc(Cl)c2)o1)C(=O)Nc1cccc(C(F)(F)F)c1	-1%	13µM*	-20%[10.9 µM]	2%
C[C@@]12C[C@H](O)C3[C@H](CCC4=CC(=O)CC[C@]43C)[C@H]1CC[C@@H]2c1csc(-c2ccccc2)n1 (some centres not stated)	x	x	-1%[10.9 µM]	x
O=C(/C=C\c1ccc(O)c(O)c1)OCCc1ccccc1	u	u	x	32%
Cc1ccc(CNC(=O)c2ccc(Cn3c(SCc4ccc(F)cc4)nc4cccnc43)cc2)o1	u	20µM*	-16%[10.9 µM]	u
Cc1cc(NC(=O)c2ccc3c(c2)OCCO3)no1	1.6µM*	2µM*	-88%	5%
CC(C)(C)c1ccc(C(=O)/C=C2\NC(=O)CS2)cc1	10µM*	7.9µM*	-57%	-1%
Cc1ccc(Cn2c(C(=O)O)c(CNCc3ccc(OC(C)C)cc3)c3ccc(C)cc32)cc1	-7%	16µM*	-14%[10.9 µM]	u
C=C[C@@]1(C)C=C2CC[C@@H]3[C@](C)(CCC[C@@]3(C)C(=O)O)[C@H]2CC1	x	x	x	0%[11.4 µM]
COc1ccc(-c2cc(=O)c3ccccc3s2)cc1	13µM*	25µM*	-69%	6%
Nc1nc(Cl)nc2c1ncn2[C@@H]1O[C@H](CO)[C@@H](O)[C@H]1O	20µM*	u	-2%	x
COc1c(N2C[C@@H]3CCCN[C@H]3C2)c(F)cc2c(=O)c(C(=O)O)cn(C3CC3)c12	9%	10%	-8%	x
CCCCCCCCCCCCCCCCCC(=O)NCC(COP(=O)([O-])OCC[N+](C)(C)C)OCC (configuration not stated)	x	x	-13%	x
COc1ccc(-c2ccc(-c3nnn(CC(=O)N4CCOCC4)n3)cc2)cc1	2.5µM*	u	-7%	2%
Cc1ccccc1CS(=O)(=O)c1ncc(Cl)c(C(=O)Nc2nnc(C(C)C)s2)n1	16µM*	7.9µM*	-17%[10.9 µM]	u
CO[C@H]1COC(=O)[C@H](C)COC(=O)[C@@H](OCc2ccccc2)/C=C\[C@@H]1C	2%[9.22 µM]	3%[9.22 µM]	x	x
Cc1ccc(C)c(CN2C(=O)C(=O)c3ccccc32)c1	15%	-22%	-22%[10.9 µM]	0%
CC(C)CO/N=C1/C[C@@H](O)[C@@H](O)[C@@H]2[C@@H]3C(=O)N(Cc4ccc5c(c4)OCO5)C(=O)[C@H]3CC[C@@H]12	6%[9.22 µM]	5%[9.22 µM]	x	x
CCN(CC)c1nc(-c2ccc(C(C)(C)C)cc2)nc2ccccc12	13µM*	13µM*	-11%[10.9 µM]	u
COc1cccc2sc(N(C)c3ccccc3)nc12	10µM*	13µM*	-64%	2%
O=C(Nc1ccc2c(c1)OCO2)c1ccc(CN2CCOCC2)cc1	13µM*	u	-21%	-1%
COc1cc(OC)cc(-c2nc3ccccc3c(=O)o2)c1	-5%	22%	x	x
C=CCN1C=CC(=C/C=C(/C#N)C(=O)OCC)C=C1	10µM*	u	x	x
CCc1ccc(OCc2nc(-c3ccccn3)no2)c(Br)c1	16µM*	10µM*	-77%	9%
CCC(C)Nc1ncnc2c1cnn2-c1ccc(F)cc1 (configuration not stated)	u	7.9µM*	-9%[10.9 µM]	u
CC(C)Sc1ncc(Cl)c(C(=O)Nc2nnc(C(C)C)s2)n1	6%	-27%	-5%[10.9 µM]	u
SMILES	p53ts 32C tox	p53ts 39C tox	Imprint erasure	IkB sig inh
CCc1cc2c(=O)c(-c3ccc4c(c3)OCCO4)coc2cc1OC(=O)c1ccco1	5µM*	7.9µM*	-37%	-2%
Cc1cc(C)c(OCC(=O)Nc2cccc(-c3nc4ncccc4o3)c2)c(Br)c1	-5%	-3%	-17%[10.9 µM]	u
c1ccc2nc(-c3nc4ccccc4[nH]3)ccc2c1	3.2µM*	2µM*	-94%	u
Cc1nn(C)cc1/C=C/C(=O)c1cccs1	13µM*	u	x	x
CCOc1ccc(-c2ccc(CO)o2)cc1N	16µM*	u	-23%[10.9 µM]	4%
Fc1ccc(C2=CC(c3ccc(F)cc3)n3c(nc4ccccc43)N2)cc1 (configuration not stated)	10µM*	13µM*	-21%[10.9 µM]	u
CCc1ccc2occ(CC(=O)Nc3c(C(=O)Nc4ccc(C)cc4)oc4ccccc34)c2c1	-29%	32µM*	-3%[10.9 µM]	u
O=C(Nc1ccc(NC(=O)c2ccco2)nc1)c1cccnc1	10µM*	13µM*	-47%	u
O=c1[nH]cc(CS(=O)(=O)Cc2c[nH]c(=O)[nH]c2=O)c(=O)[nH]1	-4%[9.22 µM]	2%[9.22 µM]	-10%[10.9 µM]	1%[11.4 µM]
CC1(NC[C@@H](O)COc2cccc3[nH]ccc23)CCC(C(C)(C)NC(=O)CBr)CC1 (some centres not stated)	x	x	x	18%
Cc1ccc(CNC(=O)c2ccc(NC(=O)c3nsc4ccccc34)cc2)cc1	-8%	-21%	-8%[10.9 µM]	u
CCC(C)NC(=O)C1CCN(C(=O)c2cc3sccc3n2Cc2ccc(Cl)cc2)CC1 (configuration not stated)	12%	-15%	-20%[10.9 µM]	u
CC(=O)NC1=C(NC2CCS(=O)(=O)C2)C(=O)c2ccccc2C1=O (configuration not stated)	16µM*	u	x	x
CCCCCCCCCCCCCCCC(=O)NC[C@@H](COP(=O)([O-])OCC[N+](C)(C)C)OCC	u	-88%	x	-23%
O=C(Nc1ccc(C(F)(F)F)cc1)c1cc(S(=O)(=O)NC2CCCCCC2)ccc1F	28%	u	-13%[10.9 µM]	u
Cc1ccc(NC2=CC(=O)C(=O)c3ccccc32)cc1	u	3.2µM*	x	x
O=C(NCCc1ccccc1)c1ccc(CSc2nc3cccnc3n2Cc2ccc(F)cc2)cc1	15%	x	x	x
CCOc1cccc(NC(=O)CSc2ncc(-c3ccccc3)[nH]2)c1	5%	-12%	-13%[10.9 µM]	u
c1ccc(-c2noc(-c3ccncc3)n2)nc1	u	u	-92%	1%
CS(=O)(=O)Nc1ccc(-c2nc3ccccc3s2)cc1	4µM*	2µM*	-69%[10.9 µM]	24%
Cc1ccc(C(C)C)c(OCC(=O)Nc2ccc(Cl)cn2)c1	0%	-5%	-19%	u
Cc1ccc(-c2nnn(CC(=O)N3c4ccccc4CCc4ccccc43)n2)cc1	4%	-1%	x	x
